Bioassay records deposited in PubChem BioAssay by National Center for Advancing Translational Sciences (NCATS).
Most compounds without a hit are left out; they make up all but 12% or so of the library.
JMJD2A Tudor – qHTS Assay for Inhibitors of JMJD2A-Tudor Domain; AID 504339, 2011; Potency, µM (titrated, usually from 114 µM), inactives show top-dose activity change, negative = inhibition, actives largely listed as inhibitors; actives 4.4% (n = 390,000); Lysine-specific demethylase 4A (Homo sapiens), O75164; AlphaScreen JMJD2A-Tudor / H3K4me3 peptide binding; also: % is scaled to controls: 0 for no effect and ±100 for the full control effect; nearly all actives have a fitted effect of over 50% in size
G9a inh – qHTS Assay for Inhibitors of Histone Lysine Methyltransferase G9a; Histone-lysine N-methyltransferase EHMT2 (Homo sapiens), Q96KQ7; G9a H3K9 monomethylation, AlphaScreen, 2 h; Potency, µM (titrated, usually from 102 µM), without a hit: top-dose activity, negative = inhibition, most hits filed as inhibitors; actives 8.8% (n = 350,000); also: % is scaled to controls: 0 for no effect and ±100 for the full control effect; nearly all actives have a fitted effect of over 75% in size
Target sequence (Q96KQ7 913-1193 limits assumed): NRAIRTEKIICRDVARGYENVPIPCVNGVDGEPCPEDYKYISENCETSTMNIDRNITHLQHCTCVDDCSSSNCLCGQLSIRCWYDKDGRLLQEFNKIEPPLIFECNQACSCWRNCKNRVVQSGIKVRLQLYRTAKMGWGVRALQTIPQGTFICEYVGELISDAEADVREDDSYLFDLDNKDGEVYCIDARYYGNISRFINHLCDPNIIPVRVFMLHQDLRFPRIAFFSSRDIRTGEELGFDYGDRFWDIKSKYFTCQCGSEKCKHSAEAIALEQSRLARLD
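G9a (20 nM) preincubated 15 min RT with compounds, then 500 nM biotinylated H3K9 peptide and 20 uM SAM added; 2 h RT reaction. Monomethyl-H3K9 product detected by AlphaScreen with anti-H3K9me1 antibody, streptavidin donor and anti-rabbit IgG acceptor beads.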
Sfp inh – qHTS Assay for Inhibitors of Bacillus subtilis Sfp phosphopantetheinyl transferase (PPTase) | 4'-phosphopantetheinyl transferase ffp (Bacillus subtilis), Q9F4F7 | Potency, µM, without a hit: largest response in the series, negative = inhibition, hits mostly inhibitors | actives 3.5% (n = 310,000) | AID 1490, 2009 | Biochemical Sfp PPTase activity, qHTS;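 also: the enzyme is Sfp with the accession as filed and its product quenches rhodamine fluorescence; 0% = enzyme reaction without inhibitor and -100% = no enzyme wells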
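Sfp 15 nM + cpd, 15 min RT; start w/ rhodamine-CoA 5 uM, BHQ-2-YbbR 12.5 uM (final); 50 mM Hepes pH 7.6, 10 mM MgCl2, 0.01% NP-40, 0.01% BSA; read 525/598 nm at 0 and 30 min.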
BAZ2B block – qHTS Assay for Inhibitors of BAZ2B | AlphaScreen BAZ2B-H3K14Ac peptide displacement | Bromodomain adjacent to zinc finger domain protein 2B (Homo sapiens), Q9UIF8 | Potency, µM (series often up to 114 µM), for the others: at the top dose activity change, negative = inhibition, most hits filed as inhibitors | AID 504333, 2011 | actives 4.4% (n = 360,000); also: % is scaled to controls: 0 for no effect and ±100 for the full control effect; nearly all actives have a fitted effect of over 60% in size
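Compounds, titrated to a top concentration of 110 uM, were incubated 30 min at room temperature with preformed BAZ2B/acetyl-K14 H3 peptide complex (50 nM each). Proximity signal was measured by AlphaScreen after 20 min with beads.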
HP1b chromo inh – HTS for Inhibitors of HP1-beta Chromodomain Interactions with Methylated Histone Tails. Potency, µM (doses to about 114 µM), for inactives: top-dose activity change, negative = inhibition, actives largely listed as inhibitors. AlphaScreen HP1-beta / biotin-H3K9me3 peptide binding. actives 0.56% (n = 390,000). Chromobox protein homolog 1 (Homo sapiens), P83916. AID 540317, 2011; also: nearly all actives have a fitted effect of over 70% in size
Target sequence (P83916 whole entry, looked up): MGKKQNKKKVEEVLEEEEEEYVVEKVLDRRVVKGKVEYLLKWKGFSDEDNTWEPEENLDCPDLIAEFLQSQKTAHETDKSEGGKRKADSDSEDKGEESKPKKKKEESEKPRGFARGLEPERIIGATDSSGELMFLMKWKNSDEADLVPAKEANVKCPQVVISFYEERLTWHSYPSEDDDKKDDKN
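Compound inhibition of the preformed complex between 50 nM HP1-beta and 50 nM biotinylated H3K9me3 peptide was read by AlphaScreen. Buffer was PBS pH 7.4 with 0.01% Tween-20. Incubations ran 30 min at room temperature, with 10 ug/mL donor/acceptor beads.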
An asterisk follows results filed as active; u = inconclusive; x = not tested or not shown; ! = not active in a repeat; [ ] = another dose, or the depositor's remark. Calls follow the shape of the dose curve; as a rule, active = well fitted curve in the direction sought with a large enough effect; inconclusive = small, poorly fitted or top-dose-only effect, or another doubt; inactive = no such curve, though single readings can be large; an effect the other way counts as inactive or inconclusive. Potency is read from the fitted curve at half-maximal effect.

SMILES	JMJD2A Tudor	G9a inh	Sfp inh	BAZ2B block	HP1b chromo inh
CC1CC(NC(=O)Cc2ccc(Br)cc2)CC(C)(C)C1 (stereo unspecified)	40µM*	-7%[59 µM]	13%	12%	8%
CCN(CC(=O)Nc1ccc(N2CCOCC2)cc1)C(=O)c1ccc(C#N)cc1	-14%	45µM*	-8%	-9%	6%
CN(Cc1ccccn1)C(=O)CC1C(=O)NCCN1Cc1cccc(Oc2ccccc2)c1 (stereo unspecified)	-15%	45µM*	-16%	-31%	12%
O=C(Cn1c(=O)nc(-c2ccccc2)c2ccccc21)NCc1ccccc1Cl	-28%	0%[59 µM]	x	-8%	19%
CCOc1ccc(N(C(C)C(=O)NC2CCCCCC2)S(C)(=O)=O)cc1 (stereo unspecified)	-6%	14µM*	-21%	-2%	-3%
CCOc1ccc(-c2nnc(SCC(=O)NC(C)(C)C)nc2-c2ccc(OCC)c(OC)c2)cc1OC	u	50µM*	-10%	-15%	14%
N#Cc1cnn(-c2ccccc2)c1N	-3%	13%[59 µM]	-10%	x	7%
O=C(NNc1ccc(F)cc1F)C1CCC1	-6%	18µM*	19%	2%	23%
CCc1nc(Nc2ccc(O)cc2)c2oc3ccccc3c2n1	-30%	u	-7%	u	6%[57 µM]
NC(=O)c1oc2ccccc2c1NC(=O)c1ccc([N+](=O)[O-])o1	0%	14%	11%	1%	33%
O=C(NNC(=O)c1ccco1)c1ccc(NS(=O)(=O)c2cccs2)cc1	-18%	3%[0.501 µM]	x	8%	-6%
Cc1nn(CC(=O)NCc2ccccc2Cl)c(C)c1[N+](=O)[O-]	-6%	5%	6%	-8%	11%
N[C@@H](CS(=O)O)C(=O)O	x	21µM*!	56µM*	x	x
O=C1C=C(NCCc2cc(Br)c(O)c(Br)c2)C(=O)c2ncccc21	28µM*	x	x	x	32µM*
COc1ccc(CCN2CCC[C@H](CN3CCc4cc(OC)c(OC)cc4CC3=O)C2)cc1OC	x	x	-13%	x	x
COc1ccc(C(=O)/C(C#N)=N/Nc2ccc([N+](=O)[O-])cc2)cc1	7.9µM*	2µM*	-4%	7.1µM*	u
COc1cc(NC(=O)c2csc(N)n2)cc(C(=O)Nc2cccc(C(F)(F)F)c2)c1	0%	-8%[12.7 µM]	-17%	-8%	56%
O=[N+]([O-])c1ccc2c(c1)nc1n2CCN(CC2CCCO2)C1 (stereo unspecified)	-11%	-21%[59 µM]	16%	-13%	54%
O=C(O)c1ccc(NC(=S)NC(=O)c2ccc3ccccc3c2)cc1	u	x	-2%	8%	-2%
CC(NC(=O)CN(C)CC(=O)Nc1cccc(F)c1)c1ccccc1 (stereo unspecified)	-7%	-9%[59 µM]	x	13%	u
O=C(NCc1ccccn1)C1(C(F)(F)F)C/C(=C\Cc2ccccc2)CCCO1 (stereo unspecified)	32µM*	x	56µM*	x	-12%
COc1ccccc1CN1CCNC(=O)C1CC(=O)N(C)Cc1nc(C)cs1 (stereo unspecified)	-8%	50µM*	-6%	-5%	44%
CN=c1scc(-c2cccs2)n1/N=C/c1ccccc1O	-35%[57.1 µM]	7%[59 µM]	-15%	u	u
Cn1c(N=Nc2ccc(N3CCOCC3)cc2)[n+](C)c2ccccc21	u	18µM*	u	13µM*	u
CS(=O)(=O)Nc1ccccc1C(=O)NCc1ccco1	-2%	13µM*	2%	-2%	48%
SMILES	JMJD2A Tudor	G9a inh	Sfp inh	BAZ2B block	HP1b chromo inh
COc1cc(OC)cc(C(=O)N[C@H](C(=O)Nc2ccccc2N2CCOCC2)C(C)C)c1	0%	5%[59 µM]	9%	-14%	8%
CCN(CC)C(=O)C1CCCN(C/C(C)=C/c2ccccc2)C1 (stereo unspecified)	1.6µM*	16µM*	79µM*	50µM*	u
CC(CCC#N)[N+](=O)[O-] (stereo unspecified)	x	x	-6%	x	x
CCC(C)(C)n1nnnc1C(c1cc2cc(C)ccc2[nH]c1=O)N1CCCC1 (stereo unspecified)	-18%	8.9µM*	14µM*	-4%	23%
COC(=O)c1ccc2c(=O)n(Cc3ccc4c(c3)OCO4)c(=S)[nH]c2c1	-10%	24%	-2%	-4%	45%
S=C(Nc1cccnc1)N1CCc2ccccc21	-13%	-7%[12.7 µM]	4%	-3%	26%
O=C(/C(=N/N=C/c1ccc(O)c(O)c1)c1ccccc1)c1ccccc1	25µM*	32µM*	5%	40µM*	u
COc1ccc(/C=N/Nc2cc(C)nc3ccc(OC)cc23)c(OC)c1	u	45µM*	50µM*	-36%	-15%
CCOC(=O)CSc1nc(-c2ccc(OC)cc2)ns1	27%[57.1 µM]	5µM*	22µM*	51%	19%
Nc1ncc(N=Nc2cc(C(=O)O)ccc2Cl)s1	u	-132%[59 µM]	u	89µM*	u
CN(CCc1ccccn1)S(=O)(=O)c1ccccc1F	u	45µM*	12%	u	30%
CCOc1ccc(N(C(C)C(=O)NN=C2CCCCCCC2)S(C)(=O)=O)cc1 (stereo unspecified)	-2%	8%[59 µM]	3%	-4%	29%
CC(=O)Nc1ccc(C)c([N+](=O)[O-])c1	4%	-3%	17%	6%	11%
Cc1ccc(C(=O)NC(=S)N(C)Cc2ccccc2)cc1	-22%	x	x	x	55%
Cc1cc(C(=O)COC(=O)Cc2ccc(Br)cc2)c(C)n1C	-30%	u	x	50µM*	2%
Cn1c(=O)c(C(=O)c2ccccc2)nc2ccccc21	-11%	28%[59 µM]	2%	6%	8%
Cc1ccc(CNC(=O)c2ccc(CSCc3ccc(C)cc3)o2)cc1	32µM*	10%[59 µM]	x	29%	33%
CCc1ccc(-n2c(Cc3ccccc3)n[nH]c2=S)cc1	22µM*	u	-4%	-27%	10%
COC(=O)[C@@]1(Cc2ccc(F)cc2)[C@H]2c3cc(C(=O)N(C)C)n(CCO)c3C[C@H]2CN1C(=O)c1ccccc1	x	x	15%	x	x
Cc1cc(C)nc(SCC(=O)Nc2ccc(S(=O)(=O)Nc3ncccn3)cc2)n1	3%	x	13µM*	-15%	24%
Clc1ccc(CNc2ncnc3nc[nH]c23)cc1	-4%	x	x	x	21%
COC(=O)C(Cc1c[nH]c2ccccc12)NC(=O)C(=O)c1c[nH]c2ccccc12 (stereo unspecified)	u	32µM*	19%	u	-16%
